FBW7 activator = activators of human E3 ligase FBW7 | AlphaScreen FBW7–phospho-cyclin E peptide binding, activator screen | normalized activity (activation), % at 26.1 µM | 650,000 tested, 0.13% active | AID 1259310; in the data active = normalized activity above about 1.9%;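 also: purified mutant Fbw7 with reduced substrate affinity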
Target sequence (Q969H0 whole entry, looked up): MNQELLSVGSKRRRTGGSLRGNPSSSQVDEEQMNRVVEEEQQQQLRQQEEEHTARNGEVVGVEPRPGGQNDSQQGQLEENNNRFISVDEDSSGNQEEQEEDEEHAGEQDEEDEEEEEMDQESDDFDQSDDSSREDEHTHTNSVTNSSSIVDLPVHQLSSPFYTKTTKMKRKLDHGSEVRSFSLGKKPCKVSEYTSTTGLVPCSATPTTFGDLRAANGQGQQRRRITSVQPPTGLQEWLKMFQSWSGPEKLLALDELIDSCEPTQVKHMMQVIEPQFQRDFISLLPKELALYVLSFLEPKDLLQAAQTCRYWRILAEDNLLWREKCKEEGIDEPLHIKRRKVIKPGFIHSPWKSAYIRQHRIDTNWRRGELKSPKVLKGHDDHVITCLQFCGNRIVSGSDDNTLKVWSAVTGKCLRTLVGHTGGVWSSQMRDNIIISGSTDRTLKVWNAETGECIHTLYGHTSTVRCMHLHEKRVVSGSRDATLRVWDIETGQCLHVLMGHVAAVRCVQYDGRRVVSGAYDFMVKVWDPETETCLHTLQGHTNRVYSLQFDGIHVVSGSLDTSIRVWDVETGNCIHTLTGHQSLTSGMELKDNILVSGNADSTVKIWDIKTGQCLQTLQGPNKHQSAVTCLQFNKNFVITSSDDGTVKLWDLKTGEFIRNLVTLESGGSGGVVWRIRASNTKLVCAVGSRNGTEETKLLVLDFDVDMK
MITF inh = human MITF inhibition, primary screen. O75030. AlphaScreen MITF homodimerization, bead proximity signal. inhibition, % at 2.6 µM. 650,000 tested, 0.91% active; in the data active = inhibition above about 50%
GPR151 ag = activators of human GPR151. Q8TDV0. PathHunter beta-arrestin GPR151 cells, luminescence. activation, % at 11.2 µM. 650,000 tested, 1% active. AID 1508602; in the data active = activation above about 4.9%
TEAD-YAP inh = TEAD-YAP interaction inhibition; HEK-TIYL cells, TEAD-Gal4/YAP UAS-luciferase luminescence; 640,000 tested, 1.4% active; inhibition, % at 9.12 µM; in the data active = inhibition above about 32%
MITF confirm = human MITF inhibition, confirmation | AlphaScreen MITF homodimerization, biotin/His-MITF beads | AID 1259372 | 4,700 tested, 16% active | inhibition, % at 2.6 µM | shares compounds with MITF inh;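 active = inhibition above a cutoff derived from the DMSO control wells, cut at about 28% in these data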;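 also: inhibitors lower the bead chemiluminescence by keeping MITF from dimerizing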
AlphaScreen DR = AlphaScreen optical interference, dose response counter-screen; shares compounds with MITF inh; AlphaScreen optical interference counterscreen, cell-free; IC50, µM; 480 tested, 6% active; AID 1259373; call rule not given here
AlphaScreen intf2 = counter-screen: compounds optically interfering with AlphaScreen; shares compounds with MITF inh; LysRS AlphaScreen counterscreen, signal interference, triplicate; inhibition, % at 2.6 µM; 4,700 tested, 7.6% active; AID 1259376;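 active = inhibition above a cutoff derived from the DMSO control wells, cut at about 30% in these data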
Large screens that a line does not name were inactive (follow-up assays come after a bar, where shown). A selection: hits, their analogues and other compounds. The true share with any hit is near 3.4%.

CCOc1cc(CN2CCN(Cc3cc(OC)c(OC)c(OC)c3)CC2)ccc1OC	MITF inh 71 | MITF confirm inactive | AlphaScreen intf2 inactive
CCOCCCNC(=O)Cn1ncc2c1-c1cc(C)ccc1OC2	none
O=C(CN1CCC(Cn2cnc3ccccc32)CC1)N1CCC(Cc2ccccc2)CC1	MITF inh 74, TEAD-YAP inh 61 | MITF confirm inactive | AlphaScreen intf2 inactive
O=C(COc1ccccc1)N(c1ccc(Br)cc1)C1C=CS(=O)(=O)C1 (stereo unspecified)	none
Cc1cc(OCC(=O)N2CCN(C=O)CC2)cc(C)c1Br	none
COc1ccc(-c2cc(C)cc3c2OC(CNC(=O)CC(C)C)C3)nn1 (stereo unspecified)	none
C=CCNC(=O)CN1CCC(Cn2cnc3cc(C)c(C)cc32)CC1	MITF inh 54 | MITF confirm inactive | AlphaScreen intf2 inactive
CC(=O)N1CCN(Cc2ccc3c(c2)CN(C(=O)c2ccc(F)c(Cl)c2)CCO3)CC1	none
O=C1CCCN1CCn1cnc2c(Nc3ccc4c(c3)OCO4)nc(N3CCN(c4ccccn4)CC3)nc21	MITF inh 76 | MITF confirm inactive | AlphaScreen intf2 inactive
COc1ccc(CN2CCC(C(=O)NCc3ccc(C)cc3)CC2)cc1	MITF inh 77 | MITF confirm inactive | AlphaScreen intf2 inactive
O=C1CCCN1CCCNc1nc(Nc2ncccn2)nc2c1ncn2-c1ccccc1	none
COc1ccc(C(=O)COC(=O)c2cc3ccccc3cc2O)c(OC)c1	none
c1ccc2c(CN3CCN(C4C5CC6CC(C5)CC4C6)CC3)c[nH]c2c1 (stereo unspecified)	MITF inh 64.7 | MITF confirm inactive | AlphaScreen intf2 inactive
Cc1c(O)ccc(C(=O)CN2CCN(c3ccccc3)CC2)c1O	none
COC(=O)C(=O)Nc1nnc(C2CCCC2)s1	MITF inh 78.7 | MITF confirm inactive | AlphaScreen intf2 inactive
COc1ccc(C2=NN3C(C2)c2cccc(OC)c2OC3c2ccc(OC)cc2)cc1 (stereo unspecified)	none
O=C1c2ccccc2C(=O)N1CCCCN(C(=O)c1ccc([N+](=O)[O-])cc1)c1ccc(Cl)cc1	none
O=C(NC1CCCC1)c1ccc(N2CCC(NCc3ccsc3)CC2)cc1	none
CC(C)n1cnc2c(NCc3nc4ccccc4[nH]3)nc(Nc3nc4ccccc4n3C)nc21	none
c1ccc(CN2CCN(C3CCCC3)CC2)cc1	MITF inh 74.6 | MITF confirm inactive | AlphaScreen intf2 inactive
O=C(O)/C=C/c1ccc(OC(F)F)cc1	none
CCOc1ccc(OCC(=O)Nc2cccc(C(=O)O)c2)cc1	none
O=c1c(O)c(-c2ccc(O)c(O)c2)oc2cc(O)ccc12	none
C=CCNC(=O)Nc1ccccc1Br	none
COc1ccc(/C=c2\sc3nc4c(C)cccc4n3c2=O)cc1O	none
NC(=O)CSc1nnc2c3ccccc3n(CCc3ccccc3)c2n1	MITF inh 53 | MITF confirm inactive | AlphaScreen intf2 inactive
OCCNc1ccnc(Nc2nccc3ccccc23)n1	MITF inh 71 | MITF confirm inactive | AlphaScreen intf2 37
Cc1cccc(-n2nc([N+](=O)[O-])c(=Nc3cccc(Cl)c3)n2O)c1	MITF inh 56 | MITF confirm inactive | AlphaScreen intf2 inactive
COc1cc(CN2CCN(Cc3ccccc3C)CC2)c([N+](=O)[O-])cc1OC	MITF inh 75 | MITF confirm inactive | AlphaScreen intf2 inactive
O=C(c1csc(-n2cccc2)n1)N1CCN(c2ccccn2)CC1	MITF inh 60 | MITF confirm inactive | AlphaScreen intf2 inactive
FC(F)(F)c1ccccc1CN1CCN(C2CCCCC2)CC1	MITF inh 68.9 | MITF confirm inactive | AlphaScreen intf2 inactive
Cc1cc2oc(=O)cc(CN3CCNC(=O)C3)c2cc1C	none
O=C(O)CN1CC2([N+](=O)[O-])C=CCC([N+](=O)[O-])(C1)C2 (stereo unspecified)	MITF inh 55.0 | MITF confirm inactive | AlphaScreen intf2 inactive
NC(=O)Cn1cnc2scc(-c3cccc([N+](=O)[O-])c3)c2c1=O	none
CC(C)(C)OC(=O)N1CCC(c2nc(-c3ccncc3)no2)CC1	none
CCc1nnc2sc(-c3ccc(NC(=O)COc4ccc(OC)cc4)cc3)nn12	none
COC(=O)C1CC(=O)N(C)C12CCN(Cc1ccc(OCc3ccccc3)cc1)CC2 (stereo unspecified)	none

High-throughput results from PubChem BioAssay.
